Reference: PubChem BioAssay (NCATS)
Inconclusive results are not listed. Activity calls are given as the source filed them. Calls come from the whole dose curve; as a rule, active = well fitted curve in the direction sought with a large enough effect; inconclusive = small, poorly fitted or top-dose-only effect, or another doubt; inactive = no such curve, though single readings can be large; an effect the other way counts as inactive or inconclusive.

Tests used:
[1] = Cellular Toxicity (caspase-3) N2a (AID 665); conditions: N2a cells, luminescence, normalized: DMSO 0%, 10 µM staurosporine 100%; at 92.2 µM (top of the series);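 note: compound exposure lasted 16 h at 37 °C before readout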
How it was run: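 Mouse N2a neuroblastoma cells (1500/well) were treated with compounds for 16 h at 37 °C, then caspase-3/7 activity was read by Caspase-Glo luminescence after 1 h at room temperature. Data were normalized to DMSO and 10 uM staurosporine; AC50 from Hill fits.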

[2] = Cellular Toxicity (caspase-3) NIH 3T3 (AID 666);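 note: caspase signal read after 16 h compound exposure; 0% = DMSO basal and 100% = 100 µM tamoxifen stimulation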
How it was run: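 Mouse NIH 3T3 fibroblasts (1000 cells/well) were treated with compound for 16 hr at 37°C in complete medium; caspase-3/7 activity was read by Caspase-Glo luminescence. Normalized to DMSO and 100 uM tamoxifen; AC50 from Hill fits.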

[3] = target: Cytochrome P450 3A4 (Homo sapiens) (UniProt P08684); experiment: qHTS Assay for Inhibitors and Substrates of Cytochrome P450 3A4 (AID 884); note: % is set by controls: 0 for no effect and ±100 for the full control effect; nearly all actives have a fitted effect of over 50% in size
How it was run: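 20 nM human CYP3A4 with 25 uM Luciferin-PPXE (at KM) in 200 mM KPO4, preincubated 10 min with compound; NADPH regeneration started a 60 min RT reaction. Luciferin detected by luminescence, normalized to 57 uM ketoconazole as full inhibition.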

[4] = Cell Viability - LYMP2-001 (AID 921);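 note: 0% = DMSO only and full inhibition = tetraoctylammonium bromide control wells; nearly all actives have a fitted effect of over 70% in size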
How it was run: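 Steps: seed 2500 lymphoblastoid cells/well; 5 hr, 37 C; add compound; 24 hr, 37 C; CellTiter-Glo reagent, 30 min room temperature; read luminescence. Concentration-response modeled by Hill equation for AC50.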

[5] = MultiTox-Fluor Cytotoxicity Assay - LYMP1-001 - Dead Cells (AID 946);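 note: 0% = DMSO and 100% = tetraoctylammonium bromide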
How it was run: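 AC50 from Hill fit of concentration-response; data normalized to DMSO (basal) and 15 uM tetraoctylammonium bromide (100%). LYMP1-001 lymphoblastoid cells, 2500/well, 16 hr compound at 37 C; dead-cell protease fluorescence, Ex/Em 485/520.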

[6] = MultiTox-Fluor Cytotoxicity Assay - LYMP1-001 - Live Cells (AID 947);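 note: 0% = DMSO only and full inhibition = tetraoctylammonium bromide control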
[7] = Cell Viability - LYMP1-002 - Assay at 16 hr (AID 948);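 note: 0% = DMSO alone and full effect = 92 µM tetraoctylammonium bromide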
How it was run: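 Seed 2500 LYMP1-002 cells per well in complete medium and hold 5 hr at 37 C. Add compound across a concentration series and incubate 16 hr at 37 C. Add CellTiter-Glo, wait 30 min at room temperature, read luminescence.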

[8] = MultiTox-Fluor Cytotoxicity Assay - LYMP1-002 - Live Cells (AID 955); note: % is set by controls: 0 for no effect and ±100 for the full control effect
How it was run: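 Human lymphoblastoid LYMP1-002 cells, 2500/well in complete medium, rested 5 hr at 37 C, then exposed to compounds for 16 hr at 37 C. Live-cell protease cleavage of GF-AFC read by fluorescence (Ex/Em 405/510) after 60 min at room temperature; AC50 from Hill fits.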

[9] = MultiTox-Fluor Cytotoxicity Assay - LYMP1-002 - Dead Cells (AID 960);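 note: 0% = DMSO and 100% = tetraoctylammonium bromide; nearly all actives have a fitted effect of over 60% in size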
How it was run: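 Human lymphoblastoid cells (LYMP1-002), 2500/well in complete medium, were exposed to compounds for 16 hr at 37 C. Dead-cell protease activity was read as bis-AAF-R110 fluorescence (Ex/Em 485/520), normalized to DMSO and 15 uM tetraoctylammonium bromide; AC50 from Hill fits.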

[10] = MultiTox-Fluor Cytotoxicity Assay - LYMP1-003 - Dead Cells (AID 961);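 note: 0% = DMSO and 100% = tetraoctylammonium bromide; nearly all actives have a fitted effect of over 70% in size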
How it was run: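 Human lymphoblastoid LYMP1-003 cells (2500/well) were treated with compounds for 16 hr at 37 C in complete medium. Dead-cell protease release was read by bis-AAF-R110 fluorescence (Ex/Em 485/520). AC50 came from Hill fits, normalized to DMSO and 15 uM tetraoctylammonium bromide.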

[11] = MultiTox-Fluor Cytotoxicity Assay - LYMP1-003 - Live Cells (AID 962);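 note: 0% = DMSO only and full loss = 92 µM tetraoctylammonium bromide; cytotoxic hits lower the live-cell protease signal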
How it was run: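 LYMP1-003 human lymphoblastoid cells (2500/well) in complete medium were preincubated 5 hr at 37 C, then exposed to compounds for 16 hr at 37 C. Live-cell protease cleavage of GF-AFC read by fluorescence (Ex/Em 405/510); AC50 from Hill fits.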

[12] = Cell Viability - LYMP1-003 - Assay at 40 hr (AID 964); note: % is set by controls: 0 for no effect and ±100 for the full control effect; nearly all actives have a fitted effect of over 60% in size
How it was run: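 Human lymphoblastoid LYMP1-003 cells, 2500/well in complete medium, rested 5 hr at 37 C, then exposed to compounds for 40 hr at 37 C. Viability read as intracellular ATP by CellTiter-Glo luminescence; AC50 from Hill fits of concentration-response data.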

[13] = Cell Viability - LYMP2-003 (AID 965);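 note: cells exposed to compounds for 24 h before reading; 0% = DMSO only and full effect = 92 µM tetraoctylammonium bromide; nearly all actives have a fitted effect of over 50% in size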
How it was run: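 Seed 2500 lymphoblastoid cells/well; incubate 5 hr, 37 C; add compounds; incubate 24 hr, 37 C; add CellTiter-Glo, 30 min RT; read luminescence. AC50 from Hill fit.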

[14] = Cell Viability - LYMP2-004 (AID 966);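 note: plate controls were DMSO only for no effect and tetraoctylammonium bromide control for full effect; nearly all actives have a fitted effect of over 65% in size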
How it was run: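 Human lymphoblastoid cells (2500/well) in complete medium were treated with compounds for 24 hr at 37 C, then intracellular ATP was measured by CellTiter-Glo luminescence. AC50 values came from Hill-equation fits of concentration-response data.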

[15] = Cell Viability - LYMP2-005 (AID 967);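 note: plate controls were DMSO only for no effect and 92 µM tetraoctylammonium bromide control for full effect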
How it was run: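 Acute cytotoxicity is scored as a concentration-dependent drop in intracellular ATP in human lymphoblastoid LYMP2-005 cells after 24 h compound treatment. ATP is quantified by luciferase luminescence, and AC50 is derived by Hill-equation modelling.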

[16] = Cell Viability - LYMP2-009 (AID 968);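 note: 0% = DMSO alone and the full-kill end = tetraoctylammonium bromide at 92 µM; nearly all actives have a fitted effect of over 55% in size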
[17] = Cell Viability - LYMP2-011 (AID 969);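 note: 0% = DMSO only and full inhibition = 92 µM tetraoctylammonium bromide; nearly all actives have a fitted effect of over 60% in size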
How it was run: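 Human lymphoblastoid cells (2500/well) were plated in complete medium, preincubated 5 hr at 37 C, then exposed to compounds for 24 hr at 37 C. Intracellular ATP was read by CellTiter-Glo luminescence, and AC50 came from Hill-equation concentration-response fits.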

[18] = Cell Viability - LYMP2-013 (AID 970);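 note: 0% = DMSO only and full inhibition = tetraoctylammonium bromide control; nearly all actives have a fitted effect of over 55% in size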
How it was run: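 Human lymphoblastoid cells, 2500/well, were preincubated 5 hr at 37 C, then treated with compounds for 24 hr at 37 C in complete medium. Intracellular ATP was read by CellTiter-Glo luminescence; AC50 from Hill-equation fits of concentration-response data.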

[19] = Cell Viability - LYMP2-015 (AID 971);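 note: 0% = DMSO only and full effect = 92 µM tetraoctylammonium bromide; nearly all actives have a fitted effect of over 55% in size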
How it was run: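 Human lymphoblastoid cells (2500/well) in complete medium were preincubated 5 hr at 37 C, then compound-treated 24 hr at 37 C. Intracellular ATP was read by CellTiter-Glo luminescence after 30 min at room temperature; AC50 came from Hill-equation concentration-response fits.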

[20] = Cell Viability - LYMP2-017 (AID 972); note: % is set by controls: 0 for no effect and ±100 for the full control effect; nearly all actives have a fitted effect of over 55% in size
How it was run: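 Human lymphoblastoid cells (2500/well) were seeded in complete medium, held 5 hr at 37 C, then exposed to compounds for 24 hr at 37 C. Intracellular ATP was read by CellTiter-Glo luminescence after 30 min at room temperature, with AC50 values from Hill-equation fits.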

[21] = Cell Viability - LYMP2-019 (AID 973)
How it was run: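 Human lymphoblastoid cells were seeded at 2500 cells/well, preincubated 5 hr at 37 C, then exposed to compounds for 24 hr at 37 C in complete medium. Intracellular ATP was measured by CellTiter-Glo luminescence; AC50 from Hill fits.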

[22] = Cell Viability - LYMP2-021 (AID 974)
How it was run: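 Human lymphoblastoid cells (2500/well) were preincubated 5 hr at 37 C, then exposed to compounds for 24 hr at 37 C in complete medium. Intracellular ATP was read by CellTiter-Glo luminescence; AC50 came from Hill-equation fits of concentration-response data.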

Sequence of Cytochrome P450 3A4 (Homo sapiens) (P08684 whole entry, looked up): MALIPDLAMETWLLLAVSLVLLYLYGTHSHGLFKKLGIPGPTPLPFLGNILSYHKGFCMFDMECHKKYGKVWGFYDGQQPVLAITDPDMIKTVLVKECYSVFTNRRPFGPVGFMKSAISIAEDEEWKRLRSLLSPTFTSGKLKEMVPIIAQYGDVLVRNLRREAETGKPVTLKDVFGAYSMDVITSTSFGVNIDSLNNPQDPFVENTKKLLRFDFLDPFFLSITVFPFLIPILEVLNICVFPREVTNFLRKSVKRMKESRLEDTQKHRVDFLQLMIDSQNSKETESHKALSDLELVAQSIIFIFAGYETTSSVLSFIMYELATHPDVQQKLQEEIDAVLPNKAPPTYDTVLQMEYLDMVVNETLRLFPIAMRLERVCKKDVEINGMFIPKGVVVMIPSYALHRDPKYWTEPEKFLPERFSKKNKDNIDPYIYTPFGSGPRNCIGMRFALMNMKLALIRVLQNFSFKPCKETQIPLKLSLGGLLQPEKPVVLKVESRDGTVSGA

Cc1cccc(C#N)c1
inactive: caspase-3 activation [1] -2.05% | outcome [2] | Potency [3] | Potency [4] | Potency [5] | Potency [6] | Potency [7] | outcome [8] | Potency [9] | Potency [10] | Potency [11] | Potency [12] | Potency [13] | Potency [14] | Potency [15] | Potency [16] | Potency [17] | Potency [18] | Potency [19] | Potency [20] | Potency [21] | Potency [22]
